This is part of a sample that, as a whole, favours compounds with a hit. Of some 83,000 tested, about 20% had one in any assay.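 Testing used 96-well plates and a 48-hour single-concentration exposure. Example: -40 means 40% of the starting cells died.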 Values without a mark were called inactive. Activity calls are given as the source filed them. The calls were made as follows: active = growth percent below 10; inactive = the rest.
Tests used:
Assay in all cases: NCI-60 one-dose screen, 48 h (100 = growth as untreated, 0 = no growth, -100 = all killed)
Conditions in all cases: 10 µM unless noted
[1] = test system: SR leukemia
[2] = test system: RPMI-8226 leukemia
[3] = test system: OVCAR-8 ovarian
[4] = test system: OVCAR-5 ovarian
[5] = test system: SK-OV-3 ovarian
[6] = test system: IGROV1 ovarian
[7] = test system: OVCAR-3 ovarian
[8] = test system: HS 578T breast
[9] = test system: NCI/ADR-RES ovarian
[10] = test system: T-47D breast
[11] = test system: BT-549 breast
[12] = test system: MDA-MB-435 melanoma
[13] = test system: MCF7 breast
[14] = test system: HCT-116 colon
[15] = test system: HCC-2998 colon
[16] = test system: KM12 colon
[17] = test system: SW-620 colon
[18] = test system: OVCAR-4 ovarian

Compound	growth [1]	growth [2]	growth [3]	growth [4]	growth [5]	growth [6]	growth [7]	growth [8]	growth [9]	growth [10]	growth [11]	growth [12]	growth [13]	growth [14]	growth [15]	growth [16]	growth [17]	growth [18] [%]
CCOC(=O)c1c(NC(=O)c2ccccc2)sc2c3c(ccc12)OCN(C)C3	-39.6% (active)	-46.2% (active)	28.5%	-0.612% (active)	88.5%	18.6%	52.1%	57.9%	5.26% (active)	-10.1% (active)	62.2%	-88.5% (active)	-50.6% (active)	-20.9% (active)	-85% (active)	8.58% (active)		
CC1=Nc2cnc(Nc3ccc(N4CCCCC4)cc3)nc2Nc2ccccc21	34%	34.3%	77.2%	82.7%	104%	63.3%	94.9%	84.5%	62.6%	46.9%	42.5%	89.7%	72.5%	59%	106%	54.9%	96%	
Cc1c(C(C)(C)O)cn2ncnc(Oc3ccc(NC(=O)Nc4ccc(Cl)c(C(F)(F)F)c4)c(F)c3)c12	8.9% (active)	49.9%	70.7%	134%	95.6%	57.3%	47.6%	80.9%	68%	40.6%	72.4%	58%	32.4%	38.7%		43.6%	85%	
CCN1C(=O)N(CC)C2C1NN=c1s/c(=C\c3ccc(OC)cc3)c(=O)n12 (stereo not drawn)	12.1%	20.6%	-2.81% (active)	29.4%	40.5%	19.6%	-16.5% (active)	21.6%	0.931% (active)	57.3%	9.76% (active)	-23.7% (active)	14.4%	9.53% (active)	15.4%	10.5%	22.8%	
COc1ccc(/C=C2\CN(C(=O)C(Cl)Cl)C/C(=C\c3ccc(OC)c(OC)c3)C2=O)cc1OC	6.16% (active)	-5.84% (active)	19.1%	10.6%	48.3%	-43.9% (active)	-16.6% (active)	21.1%	13.7%	0.33% (active)	-41% (active)	-34.3% (active)	0.517% (active)	-83.6% (active)	-95.5% (active)	-49.7% (active)	-41.4% (active)	
O=C(CN1C(=O)S/C(=C\C(Cl)=C\c2ccccc2)C1=O)NC1CCS(=O)(=O)C1 (stereo not drawn)	14.2%	21.7%	47.1%	110%	106%	41.3%	19.4%	87.4%		15.7%	76.5%	66.2%	13.7%	5.67% (active)	103%	65.4%	22.6%	
COc1ccc(N/N=C/c2cn(-c3ccc(C(=O)O)cc3)nc2-c2cc3ccccc3oc2=O)cc1	44.8%	51.6%	65.4%	70.2%	99.1%	71.5%	74.1%	106%	67.6%	49.6%	77.8%	52.4%	49%	49.7%	41.8%	48.2%	52.9%	
COc1ccc(/C=N/Nc2c3ccccc3nc3ccccc23)cc1	95.6%	83.8%	97%	111%	90.8%	88.2%	91.7%	93.1%	102%	87.5%	92.2%	97%	81.9%	97.4%	105%	91.4%	97.7%	
COc1cc2c(c(OC)c1OC)C(=O)CC(c1cccc(C(=O)Nc3ccccc3Br)c1)O2 (stereo not drawn)	64%	68.7%	91.8%	96.5%	95.4%		97.6%	103%	88.8%	55.4%	78.8%	83.9%	68.9%	81.5%	95%	93.5%	99.3%	
COc1ccc2cc(-c3nc4ccc(C)cn4c3NCc3ccco3)c(=O)[nH]c2c1	31.5%	62.3%	78.5%	70.8%	78.1%		89.4%	65.3%	68.7%	47.1%	66.1%	86.8%	74.1%	57.5%	95.6%	77.7%	87.1%	
COc1ccc(C/C(C)=C(\c2ccc(Cl)cc2)c2ccc(OCCCN(C)C)cc2)cc1	-31.7% (active)	-2.97% (active)	86.2%	70.8%	99.1%	62.8%	79.4%	75.6%	88.7%	62.1%	91.3%	82.6%	16.2%	60.3%	47.1%	68.6%	60.8%	
FC(F)(F)c1[nH]ncc1-c1nc2ccc3[nH]ncc3c2c2c1CCCC2	-16.6% (active)	12.3%	13.7%	9.73% (active)	-3.29% (active)	-8.57% (active)	9.88% (active)	-3.07% (active)	53.7%	0% (active)	-24% (active)	32.1%	1.69% (active)	1.68% (active)	5.29% (active)	11.1%		
O=C(Nc1cc(Cl)ccc1O)c1ccccc1Nc1ccnc(C(F)(F)F)c1	-26.3% (active)	-21.5% (active)	10.6%	68.6%	49.9%	1.77% (active)	-6.87% (active)	-2.86% (active)	-2.27% (active)	0.662% (active)	33.2%	29.1%	8.95% (active)	2.14% (active)	3.95% (active)	7.26% (active)	15%	
COc1cc(N2C(=O)[C@H](Cl)C2c2ccc(SC)cc2)cc(OC)c1OC (stereo partly drawn)	1.95% (active)	3.63% (active)	8.62% (active)	70%	20.4%	27.8%	3.77% (active)	25.1%	-0.874% (active)	49.1%	-9.33% (active)	-26.3% (active)	12.4%	-17.2% (active)	7.52% (active)	14.4%	24.3%	
CCOC(=O)c1nnn(Cc2cc(=O)oc3ccc(O)cc23)c1C	92.8%	96.7%	107%	101%	105%		107%	93.5%		98%	110%	104%	92.4%	96%	97.3%	102%	98.2%	109
COC12C=C/C(=C(/C(=O)OCc3csc(SC)n3)C(=O)CCCCCCCCC3(OC)C=C/C(=C(/C(=O)OCc4cnc(SC)s4)C(=O)CCCCCCCC1)O3)O2 (stereo not drawn)	1.64% (active)	1.53% (active)	27%	60%	87.8%	21%	21.5%	57.2%	81.3%	41.9%	31.7%	10%	23.3%	7.05% (active)	-62.4% (active)	18.1%	27.6%	
CC(O)CNC(Cc1ccccc1)c1ccc2c(c1)OCO2 (stereo not drawn)	101%	90.3%	97.1%	59.6%	66.2%	101%	98.7%	103%	94.7%	47.2%	57.9%	99.6%	91.5%	62.1%	104%	99.3%		
CCCCCCCCCCOC(=O)c1nn(C(C)=O)c2cc(C)c(C)cc12	98.2%	88.9%	98.5%	100%	92.3%	103%	111%	104%	98.1%	99.7%	90.5%	100%	94%	75.4%	105%	104%	97.3%	
